Assay results as given in article PMC8384837, “Expanding the binding specificity for RNA recognition by a PUF domain”.

The sequences below were run against PUM1 PUF domain R3-VRM (Homo sapiens, UniProt Q14671 828-1176, C935V;Q939M) (assay: yeast three-hybrid, YBZ-1, SC-Leu-His + 0.5 mM 3-AT, 4 days). Conditions: tags: N-Gal4 AD-HA kept; label: inside an RPR1-promoter hybrid RNA with tandem MS2 sites; ssRNA.
Summary of the method: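 Each repeat of the Pumilio-1 PUF domain was randomized at its three base-contacting residues, and these libraries were co-expressed from a centromeric plasmid with matching RNA elements in strain YBZ-1. After four days on SC-Leu (input) or SC-Leu-His + 0.5 mM 3-AT (selection), the repeat regions were PCR-amplified and Illumina-sequenced. The interaction score compares variant frequency between input and selection as a log change, computed in log2 with a pseudocount of 1 for absent variants.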
With “GGCUAGAACUAGUGGAUCCCCCGGCGCCCGGCGGCUCGAGCCCGGGUAAGUGUAAUUAGUCUGCAUGCCGCCGGGCGCCAUGCCUGCAGGUCGACUCUAGAAAACAUG” the binding signal was 1.73 log2 enrichment (interaction score). For “GGCUAGAACUAGUGGAUCCCCCGGCGCCCGGCGGCUCGAGCCCGGGUAAGUGUAAGUAGUCUGCAUGCCGCCGGGCGCCAUGCCUGCAGGUCGACUCUAGAAAACAUG”, the binding signal was 1.15 log2 enrichment (interaction score). For “GGCUAGAACUAGUGGAUCCCCCGGCGCCCGGCGGCUCGAGCCCGGGUAAGUGUAAAUAGUCUGCAUGCCGCCGGGCGCCAUGCCUGCAGGUCGACUCUAGAAAACAUG”, the binding signal was 3.67 log2 enrichment (interaction score).
